FBPA Giardia inh = blocks Giardia fructose-bisphosphate aldolase activity | A8B2U2 | AID 2451 | 0.71% of 290,000 active | purified Giardia FBPA | Potency, µM (series often up to 59.6 µM), usual class: inhibitors; note: nearly all actives have a fitted effect of over 55% in size
Target sequence (A8B2U2 whole entry, looked up): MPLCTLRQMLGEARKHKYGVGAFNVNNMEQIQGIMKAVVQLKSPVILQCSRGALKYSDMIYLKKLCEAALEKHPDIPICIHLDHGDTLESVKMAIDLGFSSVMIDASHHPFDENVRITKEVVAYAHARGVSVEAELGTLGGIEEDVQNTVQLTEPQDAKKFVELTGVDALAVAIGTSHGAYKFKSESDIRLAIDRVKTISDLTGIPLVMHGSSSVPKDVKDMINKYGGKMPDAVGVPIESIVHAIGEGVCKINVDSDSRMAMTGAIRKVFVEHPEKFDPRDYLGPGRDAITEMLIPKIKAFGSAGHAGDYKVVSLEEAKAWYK
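Giardia FBPA (40 nM reagent) was preincubated 10 min at RT with compound (up to 57.5 uM final), then substrate plus GAPDH/TPI/NAD/arsenate coupling system with diaphorase/resazurin was added; resorufin fluorescence (525/598 nm) was read after 20 min.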
Vaccinia mCherry = inhibitors of vaccinia virus infection (mCherry reporter signal); Vaccinia virus mCherry reporter infection, fluorescence; Potency, µM (doses to about 36.5 µM), usual class: inhibitors; 0.63% of 310,000 active; AID 720579; calls by dose curve; tested in A549 cells; note: nearly all actives have a fitted effect of over 35% in size
HCV inhibitor = blocks hepatitis C virus; Potency, µM (titrated, usually from 41.8 µM), usual class: inhibitors; Huh7.5.1 HCVcc-Cre infection, luciferase reporter, 44 h; AID 651820; 3.4% of 340,000 active
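Antiviral activity was scored by luciferase reporter output from cells infected with HCVcc-Cre (~0.5 moi) in presence of compound, 44 h infection period, cells seeded 1,000/well 4 h prior.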
Vaccinia Venus = inhibitors of vaccinia virus (Venus reporter) | Vaccinia virus Venus reporter expression, fluorescence | Potency, µM (series often up to 36.5 µM), most hits filed as inhibitors | AID 720580 | 0.46% of 330,000 active; calls by dose curve; tested in A549 cells; note: nearly all actives have a fitted effect of over 30% in size
HCMV antiviral = blocks human cytomegalovirus replication. HFF cells, HCMV-luciferase reporter, 72 h; hits give low values. activity change, negative = inhibition, % at 57.5 µM. 4.5% of 410,000 active; in the data active = activity change below about -60%; inconclusive = no clear call, values can overlap the other calls; inactive = above about -39%
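Steps: HFFs plated, 16 h 37C; compounds added; HCMV-luciferase added to MOI 1 PFU/cell; 72 h 37C; OneGlo reagent, 5 min room temperature; luminescence read, normalized to controls.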
FMDV inh = blocks foot and mouth disease virus. FMDV antiviral cell-based qHTS. Potency, µM (doses to about 57.9 µM), hits mostly inhibitors. 1.2% of 410,000 active. AID 1159524; calls by dose curve; tested in HEK293T cells; note: read-out not given here; nearly all actives have a fitted effect of over 45% in size
HCV inh confirm = confirmation of hepatitis C virus inhibitors; shares compounds with HCV inhibitor; HCVcc-Cre infectious virus cell assay, luciferase, inhibition; Potency, µM (highest dose often 41.8 µM), usual class: inhibitors; 78% of 640 active; note: nearly all actives have a fitted effect of over 80% in size
HCV cytotox = host cell cytotoxicity counter-screen for HCV inhibitors. HCV host cell line cytotoxicity counterscreen. Potency, µM (series often up to 41.8 µM), usual class: inhibitors. shares compounds with HCV inhibitor. AID 720576. 22% of 640 active;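 note: 44 h compound exposure; nearly all actives have a fitted effect of over 55% in size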
Numbers stand for hits; . = inactive; ? = inconclusive; / = not tested or not shown; ! = a repeat was not active; [ ] = dose if it differs, or a comment. This is a sample that favours compounds with a hit; in the whole collection about 7.5% have one here. Unless noted, calls come from the whole dose curve; as a rule, active = well fitted curve in the direction sought with a large enough effect; inconclusive = small, poorly fitted or top-dose-only effect, or another doubt; inactive = no such curve, though single readings can be large; an effect the other way counts as inactive or inconclusive.

SMILES | FBPA Giardia inh | Vaccinia mCherry | HCV inhibitor | Vaccinia Venus | HCMV antiviral | FMDV inh | HCV inh confirm | HCV cytotox
C=CCn1c(/N=C/c2ccc(OC)cc2)nc2ccccc21 | . | / | . | / | / | . | / | /
CCN(Cc1ccccc1)c1ccc(/C=N/NC(=O)c2cccc(S(=O)(=O)N3CCOCC3)c2)cc1 | . | ? | ? | . | ? | ? | 5.6µM | .
COc1ccc(OC)c(Nc2sc(C(=O)c3ccccc3)c(N)c2S(=O)(=O)c2ccccc2)c1 | / | . | / | . | . | . | / | /
CN1CCc2nc(SCC(=O)Nc3cccc(F)c3)c(C#N)c(-c3cccs3)c2C1 | . | . | ? | . | . | . | ? | .
COc1ccc(/C=N\NC(=O)c2ccccc2Br)cc1COc1c(F)c(F)cc(F)c1F | . | . | 5µM | ? | -81 | . | 4.4µM | 22µM
COc1ccc(C)cc1NC(=O)N1CCN(c2cc(-c3noc(C)n3)ccc2C)CC1 | / | . | / | . | . | . | / | /
O=C(NCc1nnc2n1CCN(Cc1cc(F)cc(F)c1)CC2)c1cccc(F)c1 | / | ? | / | . | / | . | / | /
Nc1cccc[n+]1C(c1ccnc2ccccc12)[n+]1ccccc1N | / | . | / | . | / | / | / | /
CC(C)n1cc(/C=C(\C#N)S(=O)(=O)c2ccccc2)c2ccccc21 | . | / | 8.9µM | / | . | . | ? | .
C=CCC1(CC=C)CCCN1C(=O)c1cc(COc2ccccc2SC)on1 | / | . | ? | . | . | . | / | /
COc1ccc(CCNc2ncnc3[nH]ncc23)cc1OC | . | . | ? | . | ? | 18µM | 8.9µM | .
C=N[C@H](C(=O)N[C@@H]1C(=O)N2[C@@H]1SC(C)(C)[C@@H]2C(=O)O)c1ccccc1 | . | / | / | / | / | / | / | /
CN(C)S(=O)(=O)N1CCC(Oc2cccc(C(=O)NC3CCCCCC3)c2)CC1 | / | ? | 2.8µM | . | -90 | ? | 4.4µM | 7.9µM
COC(=O)C1=C(C)NC(=O)NC1c1ccc(-c2ccccc2Cl)o1 (centres undefined) | . | . | ? | . | . | ? | 22µM | .
CSc1nc2nc(C)cc(-c3ccccc3)n2n1 | . | . | 7.9µM | ? | . | . | ? | .
CC(=O)Nc1ccc(Nc2cc(C(C)C)nc3c(-c4ccccc4)c(C)nn23)cc1 | . | / | 2.5µM | / | ? | ? | 14µM | .
COc1cc(NC(=O)c2ccc(COc3ccccc3Br)o2)cc(OC)c1OC | . | . | 5µM | . | . | . | 11µM | .
CCN1C(=O)[C@H]2[C@@H](c3ccc(-c4ccc(F)cc4)c(OC)c3)N[C@@](CC(C)C)(C(=O)OC)[C@H]2C1=O | / | / | . | / | . | / | / | /
CCOC(=O)c1cc2c(=O)n3ccccc3nc2n(Cc2ccco2)c1=NC(=O)c1ccc(OC)cc1OC | . | . | ? | . | . | . | ? | .
Cc1ccc(CSc2nccc(-c3c(C)nc4ccccn34)n2)cc1 | . | / | 5.6µM | / | . | ? | 25µM | .
CC(C)N(C(=O)[C@H]1CC(CC(=O)NC(C)(C)C)C(=O)N2CCc3c([nH]c4ccccc34)[C@]12C)C(C)C (some centres undefined) | / | . | ? | ? | . | . | / | /
CC(C)C(=O)N1CCN(c2nc3ccc(Cl)cc3s2)CC1 | / | / | ? | / | . | . | / | /
CCCCN(CC)CCNC(=O)c1cc2c(-c3ccc(Cl)cc3)nn(C)c2s1 | . | 10µM | 2.8µM | ? | -100 | . | 7µM | .
O=C(CCc1ccncc1)NC1CCCc2c1cnn2-c1cc(F)cc(F)c1 (centres undefined) | / | . | . | . | / | . | / | /
COc1ccc(NC(=O)c2cccc(S(=O)(=O)N3CCN(c4ccccc4)CC3)c2)c(OC)c1 | / | ? | ? | . | . | . | 22µM | .
SMILES | FBPA Giardia inh | Vaccinia mCherry | HCV inhibitor | Vaccinia Venus | HCMV antiviral | FMDV inh | HCV inh confirm | HCV cytotox
Cc1ccc(Cl)cc1-c1cc(C(=O)NCc2ccc(C(F)(F)F)cc2)[nH]n1 | / | . | / | . | . | . | / | /
C/C(CCc1oc2ccccc2c1-c1ccc(C)o1)=N/O | . | / | 7.9µM | ? | . | . | 25µM | .
Cc1cc(C[n+]2ccccc2)c2nsnc2c1 | . | . | ? | ? | ? | / | 3.5µM | 13µM
COc1nn(-c2ccccc2)c(=O)c(Cl)c1Cl | . | ? | 4µM | 28µM | -102 | 14µM | 8.9µM | 7.9µM
O=S(=O)(NCC(c1ccco1)S(=O)(=O)c1ccccc1)c1ccccc1 (centres undefined) | / | . | / | . | . | . | / | /
CCCn1c(NC(=O)c2cccc(S(=O)(=O)N3CCCC3)c2)nc2ccccc21 | . | / | 5µM | / | -97 | 32µM | 10µM | 8.9µM
CCCCC[C@H](O)/C=C/[C@H]1OC(O)C[C@H](O)[C@@H]1C/C=C\CCCC(=O)O (some centres undefined) | . | / | / | / | / | / | / | /
Cn1ncc(N=Cc2ccc([N+](=O)[O-])cc2)c1C(=O)Nc1ccccc1 | . | . | . | . | . | . | / | /
Cc1cc2c(c(=O)o1)C1O[C@](CCCCN3C(=O)c4ccccc4C3=O)(Cc3cc(C#N)ccc31)O2 | .[12.9 µM] | / | / | / | / | / | / | /
Cc1ccccc1Oc1nc(-c2ccccn2)nc2ccccc12 | . | . | 7.9µM | ? | -99 | . | 11µM | ?
CCCCNC(=O)C1C(c2ccc(OC)cc2)=Nc2ccccc2N1C(=O)c1ccncc1 (centres undefined) | / | ? | / | . | . | . | / | /
O=C(O)CN1C2=NCCCN2c2ccccc21 | . | . | . | . | . | . | / | /
CCOC(=O)Nc1ccc(NCc2ccc(F)cc2)nc1N | . | . | 0.89µM | . | . | . | . | .
O=C(Cc1ccc(Cl)cc1Cl)Nc1ccncc1Cl | / | / | 7.9µM | / | -90 | ? | 7µM | 10µM
CC1=C(C(=O)NCc2ccc(Cl)cc2)C2(CCCCCC2)OC1=O | / | . | / | . | . | . | / | /
COc1cc(OC)cc(-c2c(-c3ccc(F)cc3)c3cc(-c4ccc5[nH]ccc5c4)ccc3n2C)c1 | / | . | 3.2µM | . | . | . | 7.9µM | ?
Cc1ccc2c(c1)[C@H]1[C@H](CO2)[C@H](c2ccccc2)[C@]2(C)C(=O)N(Cc3ccc(F)cc3)CC(=O)N12 | / | . | ? | . | . | ? | ? | .
COc1ccc(-c2nc(-c3ccccc3OC)no2)cc1OC | . | / | ? | / | . | . | 22µM | .
O=c1c2ccccc2sc2ccc(NCCCN3CCOCC3)cc12 | / | . | .[8.37 µM] | . | . | . | / | /
Cc1cc(/C=N/NC(=O)c2ccccc2F)c(C)n1-c1ccccc1 | . | / | 7.9µM | / | ? | . | ? | .
CCC(=O)NC(c1cccs1)c1cc(Cl)c2cccnc2c1O (centres undefined) | . | ? | 4µM | ? | ? | . | 7µM | 11µM
COc1ccccc1-c1noc(-c2ccccc2)n1 | . | . | . | . | . | . | / | /
COc1ccc(-c2csc(Nc3ccc(C)cn3)n2)cc1 | ? | . | ? | . | . | . | / | /
Cc1csc(N2CCN(c3cc4c(cc3Cl)nc(-c3ccncc3)n4CCCN3CCCC3)CC2)n1 | . | . | ? | ? | . | ? | 14µM | .
COc1ccccc1OCc1ccc(C(=O)Nc2cc(OC)c(OC)c(OC)c2)o1 | . | / | ? | / | . | . | / | /
O=C(O)c1ccc(N2CCCCCC2)c(N2C(=O)c3ccccc3C2=O)c1 | . | / | . | . | . | . | / | /
Cc1cc(NC(=O)COC(=O)C2CCN(S(=O)(=O)c3ccccc3)CC2)c([N+](=O)[O-])cc1C | / | . | . | . | . | . | / | /

Bioassay records from PubChem BioAssay.
